Assay results reported in PubChem BioAssay (NCATS).
Records with an inconclusive call do not appear. Active and inactive are the calls of the source. Calls come from the whole dose curve; as a rule, active = well fitted inhibition curve with a large enough effect; inconclusive = small, poorly fitted or top-dose-only effect; inactive = flat fitted curve, though single readings scatter.

Tested on: N140
Experiment: qHTS profiling for inhibitors of Plasmodium falciparum proliferation (AID 504749); note: nearly all actives have a fitted effect of over 60% in size;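 for activity, negative = inhibition: 0% = DMSO vehicle and full inhibition = artemisinin control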
Conditions: P. falciparum in erythrocytes, SYBR Green DNA, 72 h; series mostly up to 12.8 µM; activity, negative = inhibition: at the top concentration
In short: (§1)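 Each compound contacts P. falciparum-infected red blood cells for 72 h at 37 C; lysis buffer (Tris, EDTA, saponin, Triton X, SYBR Green I) is added and fluorescence measured next morning; values normalized to controls.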
Potency is the fitted concentration of half-maximal effect.

activity, negative = inhibition, inactive:
CC1(C)S[C@H]2C(NC(=O)[C@@H](N)c3ccc(O)cc3)C(=O)N2[C@@H]1C(=O)O (stereo partly drawn) -8.63% [at 28.7 µM]
CN(C)CCc1c[nH]c2ccc(CC3COC(=O)N3)cc12 (stereo not drawn) 10.7% [at 28.7 µM]
CC(C)Oc1ccc2c(=O)cc(-c3ccccc3)oc2c1 -7.88% [at 28.7 µM]
N[C@@H]1C(O)OC(CO)C(O)C1O (stereo partly drawn) 7.96% [at 28.7 µM]
CC(=O)[C@]1(O)CCC2C3C=C(Cl)C4=CC(=O)C5CC5[C@@]4(C)C3CC[C@]21C (stereo partly drawn) 5.13% [at 28.7 µM]
C[C@@]12C=CC(=O)C=C1CCC1C3CC(O)[C@@](O)(C(=O)CO)[C@]3(C)CC(O)[C@]12F (stereo partly drawn) -8.18% [at 28.7 µM]
CCC1OC(=O)C(C)[C@@H](O[C@H]2C[C@@](C)(OC)C(O)C(C)O2)C(C)[C@@H](O[C@@H]2OC(C)CC(N(C)C)C2O)[C@@](C)(O)CC(C)C(=O)[C@@H](C)C(O)[C@]1(C)O (stereo partly drawn) -3.66% [at 28.7 µM]
CC1C2CCC3C4CC=C5CC(N(C)C)CC[C@@]5(C)C4CC[C@@]32CN1C (stereo partly drawn) 2.8% [at 28.7 µM]
CCC(C)C(=O)OC1CC(O)C=C2C=CC(C)C(CCC(O)CC(O)CC(=O)O)C21 (stereo not drawn) 10.5% [at 28.7 µM]
OCC1OC(n2cnc3c(=S)nc[nH]c32)C(O)C1O (stereo not drawn) -11.1% [at 28.7 µM]

Potency, active:
NC(CCC(=O)N[C@@H](CS)C(=O)NCC(=O)O)C(=O)O (stereo partly drawn) 4.47 µM
CC(=O)OCC(=O)[C@@]12OC3(CCCC3)OC1CC1C3CCC4=CC(=O)C=C[C@@]4(C)[C@]3(F)C(O)C[C@]12C (stereo partly drawn) 11.2 µM
CCC(=O)O[C@@]1(C(=O)CCl)C(C)CC2C3CCC4=CC(=O)C=C[C@@]4(C)[C@]3(F)C(O)C[C@]21C (stereo partly drawn) 8.91 µM
CO[C@]12C(COC(N)=O)C3=C(C(=O)C(C)=C(N)C3=O)N1CC1NC12 (stereo partly drawn) 0.631 µM

Tested on: P93_24
Experiment: as above
Conditions: P. falciparum in erythrocytes, SYBR Green DNA, 72 h; series mostly up to 12.8 µM; activity, negative = inhibition: at the top concentration
In short: as §1

activity, negative = inhibition, inactive:
CC1(C)S[C@H]2C(NC(=O)[C@@H](N)c3ccc(O)cc3)C(=O)N2[C@@H]1C(=O)O (stereo partly drawn) 16.4% [at 28.7 µM]
CN(C)CCc1c[nH]c2ccc(CC3COC(=O)N3)cc12 (stereo not drawn) -20.6% [at 28.7 µM]
C[C@@]12CCC(=O)C=C1C=CC1C2CC[C@]2(C)C1CC[C@@]21CCC(=O)O1 (stereo partly drawn) -12.4% [at 28.7 µM]
N[C@@H]1C(O)OC(CO)C(O)C1O (stereo partly drawn) -4.69% [at 28.7 µM]
CC(=O)[C@]1(O)CCC2C3C=C(Cl)C4=CC(=O)C5CC5[C@@]4(C)C3CC[C@]21C (stereo partly drawn) 3.47% [at 28.7 µM]
C[C@@]12C=CC(=O)C=C1CCC1C3CC(O)[C@@](O)(C(=O)CO)[C@]3(C)CC(O)[C@]12F (stereo partly drawn) 1.1% [at 28.7 µM]
CCC1OC(=O)C(C)[C@@H](O[C@H]2C[C@@](C)(OC)C(O)C(C)O2)C(C)[C@@H](O[C@@H]2OC(C)CC(N(C)C)C2O)[C@@](C)(O)CC(C)C(=O)[C@@H](C)C(O)[C@]1(C)O (stereo partly drawn) -1.35% [at 28.7 µM]
CC1C2CCC3C4CC=C5CC(N(C)C)CC[C@@]5(C)C4CC[C@@]32CN1C (stereo partly drawn) -3.71% [at 28.7 µM]
CCC(C)C(=O)OC1CC(O)C=C2C=CC(C)C(CCC(O)CC(O)CC(=O)O)C21 (stereo not drawn) -8.31% [at 28.7 µM]
OCC1OC(n2cnc3c(=S)nc[nH]c32)C(O)C1O (stereo not drawn) -18.7% [at 28.7 µM]

Potency, active:
NC(CCC(=O)N[C@@H](CS)C(=O)NCC(=O)O)C(=O)O (stereo partly drawn) 3.16 µM
CCC(=O)O[C@@]1(C(=O)CCl)C(C)CC2C3CCC4=CC(=O)C=C[C@@]4(C)[C@]3(F)C(O)C[C@]21C (stereo partly drawn) 7.94 µM
CO[C@]12C(COC(N)=O)C3=C(C(=O)C(C)=C(N)C3=O)N1CC1NC12 (stereo partly drawn) 1 µM

Tested on: P94_40
Experiment: as above
Conditions: P. falciparum in erythrocytes, SYBR Green DNA, 72 h; series mostly up to 12.8 µM; activity, negative = inhibition: at the top concentration
In short: as §1

activity, negative = inhibition, inactive:
CC1(C)S[C@H]2C(NC(=O)[C@@H](N)c3ccc(O)cc3)C(=O)N2[C@@H]1C(=O)O (stereo partly drawn) 7.21% [at 28.7 µM]
CN(C)CCc1c[nH]c2ccc(CC3COC(=O)N3)cc12 (stereo not drawn) 8.5% [at 28.7 µM]
C[C@@]12CCC(=O)C=C1C=CC1C2CC[C@]2(C)C1CC[C@@]21CCC(=O)O1 (stereo partly drawn) -0.564% [at 28.7 µM]
CC(C)Oc1ccc2c(=O)cc(-c3ccccc3)oc2c1 0.0157% [at 28.7 µM]
CCCCCCCCCc1ccc(OCCOCCOCCOCCOCCOCCOCCOCCOCCO)cc1 -29.2% [at 28.7 µM]
CC(=O)[C@]1(O)CCC2C3C=C(Cl)C4=CC(=O)C5CC5[C@@]4(C)C3CC[C@]21C (stereo partly drawn) -2.51% [at 28.7 µM]
C[C@@]12C=CC(=O)C=C1CCC1C3CC(O)[C@@](O)(C(=O)CO)[C@]3(C)CC(O)[C@]12F (stereo partly drawn) 5.66% [at 28.7 µM]
CCC1OC(=O)C(C)[C@@H](O[C@H]2C[C@@](C)(OC)C(O)C(C)O2)C(C)[C@@H](O[C@@H]2OC(C)CC(N(C)C)C2O)[C@@](C)(O)CC(C)C(=O)[C@@H](C)C(O)[C@]1(C)O (stereo partly drawn) -5.92% [at 28.7 µM]
CC1C2CCC3C4CC=C5CC(N(C)C)CC[C@@]5(C)C4CC[C@@]32CN1C (stereo partly drawn) 7.31% [at 28.7 µM]
CCC(C)C(=O)OC1CC(O)C=C2C=CC(C)C(CCC(O)CC(O)CC(=O)O)C21 (stereo not drawn) 9.67% [at 28.7 µM]
OCC1OC(n2cnc3c(=S)nc[nH]c32)C(O)C1O (stereo not drawn) 1.08% [at 28.7 µM]

Potency, active:
NC(CCC(=O)N[C@@H](CS)C(=O)NCC(=O)O)C(=O)O (stereo partly drawn) 3.55 µM
CC(=O)O[C@@]1(C(C)=O)CCC2C3CC(C)C4=CC(=O)CC[C@@]4(C)C3CC[C@]21C (stereo partly drawn) 12.6 µM
CC(=O)OCC(=O)[C@@]12OC3(CCCC3)OC1CC1C3CCC4=CC(=O)C=C[C@@]4(C)[C@]3(F)C(O)C[C@]12C (stereo partly drawn) 12.6 µM
CCC(=O)O[C@@]1(C(=O)CCl)C(C)CC2C3CCC4=CC(=O)C=C[C@@]4(C)[C@]3(F)C(O)C[C@]21C (stereo partly drawn) 11.2 µM
CO[C@]12C(COC(N)=O)C3=C(C(=O)C(C)=C(N)C3=O)N1CC1NC12 (stereo partly drawn) 0.891 µM
